Measured values as given in PubChem BioAssay (NCATS).
Inconclusive results are not listed. Unless noted, calls follow the shape of the dose curve; as a rule, active = well fitted curve in either direction with a large enough effect (not every such curve was filed as active); inconclusive = small, poorly fitted or top-dose-only effect, or another doubt; inactive = flat fitted curve, though single readings scatter.

Key:
[1] = AP1 Signaling Pathway (AID 357); conditions: ME-180 AP-1-bla reporter, EGF-induced, beta-lactamase ratio, 5 h; at 17.2 µM (top of the series) unless noted;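 also: ME-180 reporter cells stimulated with EGF at its EC50 level; % is scaled to controls: 0 for no effect and ±100 for the full control effect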
In short: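 A ratiometric CCF4 readout (405 nm excitation; 460 and 530 nm emission) quantified AP-1-driven beta-lactamase in ME-180 cells after 5 h with compound and EC50 EGF; AC50 values were derived for activators and inhibitors.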

[2] = NFAT Signaling Pathway (AID 444); conditions: Jurkat NFAT-bla M1, carbachol, beta-lactamase ratio, 5 h; at 17.2 µM (top of the series) unless noted;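 also: carbachol stimulus at about its EC50 of 1 µM final; % is scaled to controls: 0 for no effect and ±100 for the full control effect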
In short: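 Read-out: CCF4 FRET ratio (460 nm/530 nm) after 1 h RT dye loading, used for %activity and AC50 from titration series. Cells: Jurkat NFAT-β-lactamase/M1 line, treated with compound plus 1 uM carbachol for 5 h, 37 °C.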

[3] = Stat Signaling Pathway (AID 446); conditions: ME-180 SIE beta-lactamase reporter, IL-6 stimulated, 5 h; at 17.2 µM (top of the series) unless noted;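 also: ME-180 cervical cancer cells given 40 pM IL-6 alongside compound; SIE-controlled beta-lactamase reporter measured as 460/530 nm FRET emission ratio; % is scaled to controls: 0 for no effect and ±100 for the full control effect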
In short: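 Emission at 460 and 530 nm (excitation 405 nm) reports SIE-controlled beta-lactamase in ME-180 cells. Cells received compound with 40 pM IL-6 for 5 hrs at 37 C; data scaled between 300 pM IL-6 and 125 nM JAK-inhibitor controls.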

[4] = target: Glucocorticoid receptor (Homo sapiens) (UniProt P04150); test: GR-GFP Redistribution (AID 450;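 active = compounds whose dose series gives a full or clear partial fitted curve of increased nuclear translocation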; also: potency is read from the fitted curve at half-maximal effect)
[5] = qHTS Assay for Identification of Small Molecule Agonists for Hypoxia Response Element Signaling Pathway (AID 914; active = well fitted activation curve with a large enough effect in the signal ratio, with a control signal flat, not every such curve was filed as active; the % refers to the signal ratio; also: % of control where 0% means no effect); conditions: ME-180 (cervical carcinoma) HRE-bla reporter, beta-lactamase ratio, CoCl2, 17 h; activation: stronger effect = higher value
In short: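 Compounds in a titration series were added to ME-180 reporter cells alongside an EC50 level of CoCl2. After 17 hours, beta-lactamase activity was read as the 460nm/530nm emission ratio of CCF4, giving AC50 values.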

Chain of Glucocorticoid receptor (Homo sapiens) (P04150 whole entry, looked up): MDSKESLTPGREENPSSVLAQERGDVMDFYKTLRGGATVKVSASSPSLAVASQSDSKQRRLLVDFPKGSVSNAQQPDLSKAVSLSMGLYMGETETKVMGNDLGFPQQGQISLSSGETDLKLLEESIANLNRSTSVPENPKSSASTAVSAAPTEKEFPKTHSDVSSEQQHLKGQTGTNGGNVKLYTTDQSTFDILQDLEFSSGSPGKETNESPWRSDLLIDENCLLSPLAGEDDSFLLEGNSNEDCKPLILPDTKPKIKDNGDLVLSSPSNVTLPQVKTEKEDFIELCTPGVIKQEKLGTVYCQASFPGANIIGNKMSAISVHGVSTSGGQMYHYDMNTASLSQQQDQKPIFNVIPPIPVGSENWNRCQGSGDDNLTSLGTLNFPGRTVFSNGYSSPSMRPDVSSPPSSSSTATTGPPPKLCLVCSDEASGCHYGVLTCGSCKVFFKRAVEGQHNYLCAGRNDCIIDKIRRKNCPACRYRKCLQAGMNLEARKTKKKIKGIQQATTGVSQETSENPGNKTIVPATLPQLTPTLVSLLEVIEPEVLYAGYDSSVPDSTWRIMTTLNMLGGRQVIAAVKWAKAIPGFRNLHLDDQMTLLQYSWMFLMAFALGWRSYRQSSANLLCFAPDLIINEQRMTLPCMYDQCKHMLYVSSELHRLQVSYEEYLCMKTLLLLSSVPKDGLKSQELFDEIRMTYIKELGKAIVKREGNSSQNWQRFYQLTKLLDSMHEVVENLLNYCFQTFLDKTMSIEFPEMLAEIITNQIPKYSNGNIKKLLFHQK

NC(=O)CSc1nc(N)c2c3c(sc2n1)CCCCC3
inactive: activity change, negative = inhibition [1] -2.28% | activity change, negative = inhibition [2] -8.37% | activity, negative = inhibition [3] -4.35% | Potency [4] > 20.6 µM | activation [5] -10.3%

O=C(NCc1cccnc1)c1ccc(=O)oc1
inactive: activity change, negative = inhibition [1] 10.5% | activity change, negative = inhibition [2] -0.473% | activity, negative = inhibition [3] 0.949% | Potency [4] > 20.6 µM | activation [5] 10.6%

CC(=O)N1CC=C2C(C#N)=C(N)C(C#N)(C#N)[C@H](c3ccoc3)[C@H]2C1
inactive: activity change, negative = inhibition [1] 8.44% | activity change, negative = inhibition [2] -12.2% | activity, negative = inhibition [3] 10.5% | Potency [4] > 20.6 µM | activation [5] -26.3%

CN(C)c1ccc(C=Nc2cnn(C)c2C(N)=O)cc1
inactive: activity change, negative = inhibition [1] -9.71% | activity change, negative = inhibition [2] 2.44% | activity, negative = inhibition [3] -12.3% | Potency [4] > 20.6 µM | activation [5] -1.16%

O=C1c2ccccc2C(=O)N1CC1c2ccccc2CCN1C(=O)N1CCOCC1 (stereo not drawn)
inactive: activity change, negative = inhibition [1] -3.7% | activity change, negative = inhibition [2] -0.0702% | activity, negative = inhibition [3] 1.92% | Potency [4] > 20.6 µM | activation [5] 4.7%

CN(CCNC(=O)c1ccc(/C=N/O)nc1)Cc1ccccc1
inactive: activity change, negative = inhibition [1] 0.297% | activity change, negative = inhibition [2] -21.1% | activity, negative = inhibition [3] -0.957% | Potency [4] > 20.6 µM | activation [5] 9.65%

CCN1CCCC1Cn1cnc2c([nH]c3ccc(C)cc32)c1=O (stereo not drawn)
inactive: activity change, negative = inhibition [1] -6.04% | activity change, negative = inhibition [2] 8.74% | activity, negative = inhibition [3] 3.87% | Potency [4] > 20.6 µM | activation [5] 9.56%

CC1(C)Cc2c(C#N)c(NCC3CCCO3)nc(-c3ccco3)c2CO1 (stereo not drawn)
inactive: activity change, negative = inhibition [1] -9.98% | activity change, negative = inhibition [2] 5.63% | Potency [4] > 20.6 µM

COc1ccc2c(c1OC)C(=O)OC2c1c(O)nc(SC)n(-c2ccccc2)c1=O (stereo not drawn)
inactive: activity change, negative = inhibition [1] -1.4% | activity change, negative = inhibition [2] -5.89% | activity, negative = inhibition [3] -3% | Potency [4] > 20.6 µM | activation [5] 1.25%

COCc1cc(C)nc(N)c1C#N
inactive: activity change, negative = inhibition [1] 5.99% | activity change, negative = inhibition [2] -10.9% | activity, negative = inhibition [3] -0.857% | Potency [4] > 20.6 µM | activation [5] 1.6%

CCOC(=O)c1c(N)sc2c1CCC1C(=O)N(C3CCCCC3)C(=O)C21 (stereo not drawn)
inactive: activity change, negative = inhibition [1] -12.9% | activity change, negative = inhibition [2] -2.94% | activity, negative = inhibition [3] -6.61% | Potency [4] > 20.6 µM | activation [5] -6.89%
